SMILES strings stand for the structures. “And” between values parts separate entries of the source, which are not always exact repeats. Identical values can stand only once. Records with an inconclusive call do not appear. The source made the active and inactive calls. The call rests on the fitted dose curve; in most records, active means well fitted activation curve with a large enough effect; inconclusive means small, poorly fitted or top-dose-only effect, or effect the other way; inactive means flat fitted curve, though single readings scatter.

The text below walks through data of PubChem BioAssay AID1540 (National Center for Advancing Translational Sciences (NCATS), 2009).

Chain of Pyruvate kinase PKM (Homo sapiens) (P14618 whole entry, looked up, canonical isoform): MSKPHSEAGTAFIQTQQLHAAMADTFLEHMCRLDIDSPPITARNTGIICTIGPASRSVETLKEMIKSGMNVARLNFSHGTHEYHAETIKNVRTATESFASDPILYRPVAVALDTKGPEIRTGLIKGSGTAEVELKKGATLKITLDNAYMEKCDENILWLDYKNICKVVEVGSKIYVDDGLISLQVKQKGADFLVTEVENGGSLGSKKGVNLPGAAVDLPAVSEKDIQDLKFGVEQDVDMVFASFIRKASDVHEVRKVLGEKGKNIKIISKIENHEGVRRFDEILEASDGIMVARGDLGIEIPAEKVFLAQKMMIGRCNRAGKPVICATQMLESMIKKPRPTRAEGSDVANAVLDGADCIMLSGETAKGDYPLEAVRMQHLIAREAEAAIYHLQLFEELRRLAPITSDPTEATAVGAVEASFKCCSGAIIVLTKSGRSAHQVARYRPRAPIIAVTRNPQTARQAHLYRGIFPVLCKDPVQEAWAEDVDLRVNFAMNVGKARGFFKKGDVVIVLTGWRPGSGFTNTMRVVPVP

The test has as its target Pyruvate kinase PKM (Homo sapiens) (UniProt P14618). As to the kind of experiment: Secondary assay for Activators of Human Pyruvate Kinase M2 isoform. As to conditions: purified hPK-M2, LDH-coupled NADH fluorescence kinetic; series mostly up to 57.5 µM. An excerpt: Confirmatory assay NIH Chemical Genomics Center [NCGC] Matthew G. Vander Heiden, M.D., Ph.D. [Harvard Medical School, 77 Avenue Louis Pasteur, Boston, MA 02115] NCGC Assay Overview: Human pyruvate kinase muscle 2 (hPK-M2)enzyme was supplied as a highly purified (>95% pure) preparation from Harvard Medical School and a secondary assay was used to evaluate compounds. This assay couples the formation of pyruvate from hPK-M2 using lactate dehydrogenase (LDH) and NADH. The depletion of NADH is followed in a fluorescent-based kinetic assay that follows the formation of pyruvate to lactate, as catalyzed LDH (described by Hannaert et al., 2002)1 Pyruvate kinase substrates, PEP and ADP, were present in the assay at 0.1 mM and 4 mM respectively. In this kinetic assay initial rates were determined by following the fluorescence of NADH depletion.
NCGC Assay Protocol Summary: Three uL of substrate mix (final concentration, 50 mM Tris-Cl pH 8.0, 200 mM KCl, 15 mM MgCl2, 0.1 mM PEP, 4.0 mM ADP, and 0.2 mM NADH) was dispensed into black-solid 1536 well plates. 23 nL of compounds were delivered by a pin tool and 1 uL of enzyme mix (final concentrations, 10 nM hPK-M2 and 1 uM of LDH) was added. Plates were immediately placed in ViewLux (Perkin Elmer) and NADH fluorescence was determined at 30 second exposure intervals for between 3 and 6 minutes. Data were normalized to the uninhibited and EC100 activation using known activators such as fructose-bis-phosphate.
For the compound `Cn1c2cc(S(C)=O)sc2c2cnn(Cc3ccccc3F)c(=O)c21` (stereo not given), the Potency is 398 nM (active). In the case of `Cc1cc2c(s1)c1cnn(Cc3ccc(F)c(F)c3F)c(=O)c1n2C` it was 1260 nM (active).

Regarding `O=S(=O)(c1ccc2c(c1)OCCO2)N1CCN(S(=O)(=O)c2c(F)cccc2F)CC1`, the Potency is 1 µM (active) and 562 nM (active). As for `O=C(O)Cc1cc(F)c(S(=O)(=O)N2CCN(S(=O)(=O)c3ccc4c(c3)OCCO4)CC2)cc1F`, the Potency was 14100 nM (active). Next, `CC(=O)c1cc2c(s1)c1cnn(Cc3ccccc3F)c(=O)c1n2C`: 158 nM (active). `COc1ccc(S(=O)(=O)N2CCN(S(=O)(=O)c3ccc4c(c3)OCCO4)CC2)cc1`: the Potency was 562 nM (active). Consider `Cn1c2ccsc2c2cnn(Cc3ccc(F)cc3)c(=O)c21`, for which the Potency was 562 nM (active). In the case of `Cc1ccc(C)c(OC2=NS(=O)(=O)c3ccccc32)c1` it was “inactive”; in that of `Cn1c2cc(Br)sc2c2cnn(Cc3c(F)cccc3Cl)c(=O)c21`, 794 nM (active). In the case of `Cc1cc2c(s1)c1cnn(Cc3ccccc3)c(=O)c1n2C` it was 199 nM (active); in that of `Cn1c2cc(Br)sc2c2cnn(Cc3c(F)cccc3F)c(=O)c21`, 631 nM (active); in that of `CC(O)c1cc2c(s1)c1cnn(Cc3ccccc3F)c(=O)c1n2C` (stereo not given), 398 nM (active). In the case of `CCn1c2cc(C)sc2c2cnn(Cc3ccccc3F)c(=O)c21` it was 5010 nM (active); in that of `CCc1cc2c(s1)c1cnn(Cc3ccccc3F)c(=O)c1n2C`, 631 nM (active). For the compound `Cc1cc2c(s1)c1cnn(Cc3ccc(C(F)(F)F)cc3)c(=O)c1n2C`, the Potency was 2240 nM (active). In the case of `Cc1cc2c(s1)c1cnn(Cc3ccc(F)cc3F)c(=O)c1n2C` it was 178 nM (active); in that of `CSc1cc2c(s1)c1cnn(Cc3cccc(O)c3)c(=O)c1n2C`, 65.1 nM (active); in that of `CC(=O)Nc1ccc(S(=O)(=O)N2CCCN(S(=O)(=O)c3ccc4c(c3)OCCO4)CC2)cc1`, 2590 nM (active). In the case of `CCOC(=O)CCc1cc(F)c(S(=O)(=O)N2CCN(S(=O)(=O)c3ccc4c(c3)OCCO4)CC2)cc1F` it was 10000 nM (active). Next, `Cn1c2ccsc2c2cnn(Cc3ccccc3F)c(=O)c21`: 2510 nM (active); `O=S(=O)(c1ccc2c(c1)OCCO2)N1CCN(S(=O)(=O)c2ccc(F)cc2F)CC1`: 501 nM (active). On to `Cc1cc2c(s1)c1cnn(Cc3c(F)cccc3Cl)c(=O)c1n2C`, for which the Potency was 158 nM (active). In the case of `COc1cc(F)c(S(=O)(=O)N2CCCN(S(=O)(=O)c3ccc4c(c3)OCCO4)CC2)c(F)c1` it was 58 nM (active); in that of `Cc1cc2c(s1)c1cnn(Cc3cccc(F)c3)c(=O)c1n2C`, 1260 nM (active). Next, `O=S(=O)(c1cccc(F)c1)N1CCN(S(=O)(=O)c2ccc3c(c2)OCCO3)CC1`: 1000 nM (active); `O=S(=O)(c1ccc2ccccc2c1)N1CCN(S(=O)(=O)c2c(F)cccc2F)CC1`: 8.91 µM (active) and 158 nM (active); `CC1(C)CCc2cc(S(=O)(=O)N3CCN(S(=O)(=O)c4c(F)cccc4F)CC3)ccc2O1`: 5.01 µM (active) and 631 nM (active). In the case of `CC(=O)Nc1cccc(S(=O)(=O)N2CCN(S(=O)(=O)c3c(F)cccc3F)CC2)c1` it was 14600 nM (active); in that of `O=S(=O)(c1ccc(F)cc1)N1CCN(S(=O)(=O)c2ccc3c(c2)OCCO3)CC1`, 199 nM (active); in that of `Cc1cc2c(s1)c1cnn(Cc3c(F)cccc3F)c(=O)c1n2C`, 141 nM (active). `O=S(=O)(c1ccc2c(c1)OCCO2)N1CCN(S(=O)(=O)c2ccccc2F)CC1`: the Potency was 316 nM (active). Next, `O=C1CN(S(=O)(=O)c2c(F)cccc2F)CCN1S(=O)(=O)c1ccc2c(c1)OCCO2`: 2510 nM (active); `CNc1cccc(S(=O)(=O)N2CCN(S(=O)(=O)c3ccc4c(c3)OCCO4)CC2)c1`: “inactive”; `COc1cc2c(s1)c1cnn(Cc3ccccc3F)c(=O)c1n2C`: 158 nM (active).

For the compound `O=S(=O)(c1ccc2c(c1)OCCO2)N1CCN(S(=O)(=O)c2ccccn2)CC1`, the Potency is 2820 nM (active). Take `COc1cc(F)c(S(=O)(=O)N2CCCN(S(=O)(=O)c3ccc(N)cc3)CC2)c(F)c1`: the Potency was 1300 nM (active). Turning to `O=S(=O)(c1ccc2c(c1)OCCO2)N1CCN(S(=O)(=O)c2cccc[n+]2[O-])CC1`, the Potency is 4470 nM (active). In the case of `O=S(=O)(c1ccc2c(c1)OCO2)N1CCN(S(=O)(=O)c2c(F)cccc2F)CC1` it was 708 nM (active); in that of `COc1cccc(Cn2ncc3c4sc(B(O)O)cc4n(C)c3c2=O)c1`, 17800 nM (active); in that of `Cc1cc2c(s1)c1cnn(Cc3ccc(Cl)cc3)c(=O)c1n2C`, 1120 nM (active).
